# Compound activity deposited in PubChem BioAssay by several laboratories.
# The list is not random: actives were taken first. Their share in the collection is about 2.4%.
# A3A deaminase: human APOBEC3A DNA deaminase inhibition; 0.41% of 330,000 active; recombinant A3A, FAM/TAMRA ssDNA deamination fluorescence; inhibition, % at 20 µM;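 active = at least 40% inhibition at 20 µM here, with at most 30% in a related deaminase screen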;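 also: plate controls were A3A with DMSO for no effect and wells lacking A3A enzyme for full effect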
# Target sequence (P31941 whole entry, looked up): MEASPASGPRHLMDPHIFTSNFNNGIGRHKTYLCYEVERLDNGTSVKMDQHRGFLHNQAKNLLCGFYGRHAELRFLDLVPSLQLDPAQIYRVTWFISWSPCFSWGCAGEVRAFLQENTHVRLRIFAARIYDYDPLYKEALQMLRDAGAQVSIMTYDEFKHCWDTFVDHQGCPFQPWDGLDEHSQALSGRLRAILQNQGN
# ADAM10 inh: ADAM10 inhibition, QFRET primary screen; O14672; recombinant ADAM10, EDANS/DABCYL FRET peptide cleavage, 3 h; inhibition, % at 7 µM; 0.62% of 370,000 active;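 active = inhibition above a per-campaign cutoff equal to the mean of compounds falling between control-based bounds plus 3 SD, cut at about 20% in these data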;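 also: 0% = DMSO wells while the 100% control is not disclosed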
# NRP1-CendR mod: alters CendR peptide binding to human NRP-1 | O14786 | inhibition, % at 25 µM | AID 602438 | FAM-RPARPAR peptide binding to NRP-1, fluorescence polarization | 0.85% of 360,000 active;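 active = inhibition or corrected inhibition above about 18%, plus a signal ratio from 0.5 to 1.5, limit read from the data, passing the limit was not always enough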
# APOBEC3G inh: APOBEC3G (human) deaminase inhibition. inhibition, % at 20 µM. Q9HC16. 0.28% of 330,000 active. recombinant A3G, ssDNA deamination FAM/TAMRA fluorescence. AID 493012;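 active = inhibition of at least 40% at 20 µM, with no more than 30% in the related APOBEC3A deaminase screen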;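 also: plate controls were DMSO wells with A3G for no effect and wells lacking A3G enzyme for full effect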
# Target sequence (Q9HC16 whole entry, looked up): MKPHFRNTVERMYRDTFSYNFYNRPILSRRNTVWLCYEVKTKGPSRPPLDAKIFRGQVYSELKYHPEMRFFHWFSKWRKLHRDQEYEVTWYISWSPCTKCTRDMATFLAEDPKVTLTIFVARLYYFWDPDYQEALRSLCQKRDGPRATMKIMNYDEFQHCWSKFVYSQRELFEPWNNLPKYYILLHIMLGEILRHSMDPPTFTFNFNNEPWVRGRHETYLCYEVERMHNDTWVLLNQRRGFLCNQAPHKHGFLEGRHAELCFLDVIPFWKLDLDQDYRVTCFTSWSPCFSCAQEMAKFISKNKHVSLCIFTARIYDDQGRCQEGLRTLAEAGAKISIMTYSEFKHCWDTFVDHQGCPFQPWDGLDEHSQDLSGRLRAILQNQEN
# ADAM17 inh: inhibits human ADAM17; P78536; recombinant ADAM17, EDANS/DABCYL FRET peptide cleavage; inhibition, % at 6.95 µM; 0.83% of 370,000 active; AID 720648;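 active = inhibition above the mean of compounds lying between control limits plus 3 SD, set per campaign, cut at about 8.5% in these data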;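 also: 0% = DMSO-only wells as the low control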
# The depositor's hits bear a star; i = inactive; . = no result shown.
SMILES,A3A deaminase,ADAM10 inh,NRP1-CendR mod,APOBEC3G inh,ADAM17 inh
CC(C)(C)c1cccc(P(=O)(c2ccccc2)c2ccccc2)c1O,6,-1,-1,1,-2
COc1ccc(C(=O)N2CCC(C)(C(=O)NS(=O)(=O)C3CC3)C2)cc1F (stereo not given),.,-15,22*,.,-10
COc1ccc(-c2n[nH]c(=S)n2-c2cc(OC)ccc2OC)cc1,-2,0,13,10,-1
O=[N+]([O-])c1ccc(COc2ccccc2CO)cc1,.,11,.,.,4
O=C(c1ccc(S(=O)(=O)Nc2ccccc2Cl)cc1)N1CCOCC1,-3,-1,26*,-12,-7
COc1ccc2c(c1)c(C(=O)N/N=C/c1ccc(Br)cc1)c(C)n2C,-1,-2,26*,-8,0
O=C(NCCc1ccccc1)O[C@H]1CC[C@@]23CCCN2C(=O)CCC[C@H]3C1,.,-1,.,.,-2
CCOc1cnn(Cc2ccccc2)c(=O)c1SCc1ccccc1,1,0,28*,-3,2
CCCCNC(=O)N1CCC(c2nc3ccc(Cl)cc3[nH]2)CC1,.,-2,.,.,1
Cn1c(N)c(C(=O)COC(=O)C2(c3ccccc3F)CCCC2)c(=O)n(C)c1=O,-3,-5,32*,-5,-4
CNc1nc(-c2ccc3c(c2)CCN3C(=O)c2ccccc2F)cs1,.,5,24*,.,0
CC(=O)NCCNc1nc(NC(C)C)nc2ccsc12,.,-23,26*,.,-8
CC(C)COc1ccc(-c2csc(N3CCC(C(N)=O)CC3)n2)cc1,.,3,.,.,2
COC(=O)[C@]12C[C@H](CC(=O)N3CCN(C(=O)C4CC4)CC3)C(=O)N(Cc3ccccc3)C1=C[C@H](COCc1ccccc1)O[C@@H]2C,.,5,.,.,0
CC(=O)CCN1CCSCCS1(=O)=O,.,2,.,.,0
Cc1ccc(SCCN2CCN(C)CCC2=O)cc1,5,11,26*,2,-6
O=C(COC(=O)c1cccc([N+](=O)[O-])c1)NCc1ccc2c(c1)OCO2,3,5,5,-5,0
NS(=O)(=O)c1ccc(N/N=C/c2cn(-c3ccccc3)nc2-c2cccs2)c([N+](=O)[O-])c1,12,-12,-9,4,-5
COc1ccc(-n2nnnc2SCC(=O)N(C)C2CCS(=O)(=O)C2)cc1 (stereo not given),-3,0,26*,-8,-1
C=CCn1c(SCC(=O)Nc2ccccc2OCC)nnc1-c1ccc(C(C)(C)C)cc1,.,5,.,.,6
O=C(O)c1ccc(N=N/C(=N\Nc2ccc(C(=O)O)cc2)c2ccccc2)cc1,3,7,34*,-1,-2
CCCCOc1ccc(S(=O)(=O)N2CCN(C)CC2)cc1,-6,7,26*,-6,4
O=C(Nc1ccc(F)c(F)c1)c1cc(S(=O)(=O)N2CCN(c3ccccn3)CC2)ccc1F,1,10,-8,-7,9.6*
CSc1nnc(-c2cc(Br)ccc2N=Cc2c(C)[nH]n(-c3ccccc3)c2=O)c(=O)[nH]1,0,6,18*,-3,3
COc1ccc(NC(=O)C2Cc3ccccc3CN2C(=O)c2ccccc2)cn1 (stereo not given),-1,7,25*,0,-3
SMILES,A3A deaminase,ADAM10 inh,NRP1-CendR mod,APOBEC3G inh,ADAM17 inh
CCOC(=O)N(C)[C@H]1C[C@H]2c3cc(-c4ccccc4C)ccc3CCN2C[C@H]1[C@H](C)O,.,-150,.,.,-43
Cc1ccc(S(=O)(=O)NC[C@@H]2C[C@H](c3ccccc3)ON2S(=O)(=O)c2ccc(C)cc2)cc1,.,16,.,.,7
CC(C)(C)OC(=O)N1CCC(NC(=O)c2[nH]cnc2C(=O)Nc2cccc(Cl)c2)CC1,0,-6,33*,-5,-4
CCc1n[nH]c(=S)n1/N=C/c1c(C)nn(-c2ccccc2)c1Cl,-8,-2,-3,22,-2
Cc1ccc(CNC(=O)c2ccc3c(c2)S(=O)(=O)c2ccccc2C3=O)o1,4,12,4,4,-1
Cc1nn(Cc2ccccc2)c(Cl)c1C(=O)OCc1nnc(-c2ccc(Cl)cc2)o1,-3,6,38*,-10,-1
N#CC1=C(N)NC(SCC(=O)c2ccccc2)=C(C#N)C12CCCC2,0,-1,-9,-4,0
COc1ccc2ccccc2c1C=NNC(=O)CN1CCN(Cc2ccccc2)CC1,.,-6,.,.,-2
COc1ccc(S(=O)(=O)NC2CC2)cc1Br,-2,6,27*,-2,4
Clc1ccccc1N1CCN(C2=Nc3ccccc3Sc3ccccc32)CC1,.,1,.,.,-1
Cc1ccc2c(c1)C(=O)N1[C@H]3c4ccccc4OC[C@@H]3[C@H](c3ccccc3)[C@]1(C)C(=O)N2,-2,.,-12,-4,.
CC(C)n1cnc2c(NCc3ccc(S(N)(=O)=O)cc3)nc(NCc3ccc(S(N)(=O)=O)cc3)nc21,-1,-5,32*,-3,-1
COc1ccc2nc3cccc(OC)c3nc2c1,4,-4,31*,12,0
CCCCCCCC#Cc1ccccc1/C=N/S(=O)c1ccc(C)cc1 (stereo not given),-5,.,.,61*,.
O=C(Cn1ccc(NC(=O)OCc2ccccc2)nc1=O)NCc1ccc2c(c1)OCO2,4,-2,0,6,-3
CCOC(=O)C1(Cc2ccccc2)NC(c2ccccc2F)C2C(=O)N(CC)C(=O)C21 (stereo not given),5,-1,19*,0,-2
O=c1ccn(Cc2ccccc2)c2ccccc12,1,-4,30*,-9,-2
CCOC(=O)c1c2c3c(c(Cl)ccc3[nH]c1=O)C(=O)c1ccccc1-2,2,1,1,28,-3
COc1ccc(S(=O)(=O)N/N=C\c2ccc3c(c2)OCO3)c(OC)c1,0,12,30*,-4,2
COc1ccc(C(=O)Cn2nnc(-c3ccccc3NC(=O)C3CC3)n2)cc1,-22,5,33*,-9,-1
COc1cc2c(cc1OC)C(c1ccccc1)N(C(=O)c1ccccc1)CC2 (stereo not given),-2,17,-50,-6,1
CCC(=O)c1c[nH]c(C(=O)NCc2cccnc2)c1,0,3,22*,-7,-4
NC(=O)c1ccccc1N=Cc1cccnc1,-3,-259,33*,-4,-125
COC(=O)C1CN(Cc2ccc(F)cc2)CCS(=O)(=O)N1Cc1cn(Cc2ccc(F)cc2)nn1 (stereo not given),.,-3,.,.,-4
COc1cc(OC)cc(-c2csc(N3CCC(C(N)=O)CC3)n2)c1,.,4,.,.,0
